In ChEMBL document CHEMBL5724796, “Tm Shift (DSF) assay results for EUbOPEN Chemogenomics Library” (2024):
Non-standard residues stand in square brackets, D forms with d. Residues, ends and D or L forms follow the SMILES beside them. *: point of attachment. Tyr(3-Cl) = N[C@@H](Cc1ccc(O)c(Cl)c1)C(=O)O; Benzoyl(3,5-Cl2) = O=C(c1cc(Cl)cc(Cl)c1)*; Lys(Et2) = CCN(CC)CCCC[C@H](N)C(=O)O; Gly(cPent) = N[C@H](C(=O)O)C1CCCC1; NH(propargyl) = C#CCN*

Columns and labels:
Conditions in all cases: Compound concentration 20.0 uM
[1] = molecular target: Tyrosine-protein kinase ABL1 (Homo sapiens) (UniProt P00519)
[2] = molecular target: Bromodomain-containing protein 4 (Homo sapiens) (UniProt O60885)
[3] = molecular target: Cyclin-dependent kinase 2 (Homo sapiens) (UniProt P24941)
[4] = molecular target: Casein kinase I isoform delta (Homo sapiens) (UniProt P48730)
[5] = molecular target: Glycogen synthase kinase-3 beta (Homo sapiens) (UniProt P49841)
[6] = molecular target: Mitogen-activated protein kinase 1 (Homo sapiens) (UniProt P28482)
[7] = molecular target: T1, Aurora kinase A (Homo sapiens) (UniProt O14965)
T1 sequence (whole entry): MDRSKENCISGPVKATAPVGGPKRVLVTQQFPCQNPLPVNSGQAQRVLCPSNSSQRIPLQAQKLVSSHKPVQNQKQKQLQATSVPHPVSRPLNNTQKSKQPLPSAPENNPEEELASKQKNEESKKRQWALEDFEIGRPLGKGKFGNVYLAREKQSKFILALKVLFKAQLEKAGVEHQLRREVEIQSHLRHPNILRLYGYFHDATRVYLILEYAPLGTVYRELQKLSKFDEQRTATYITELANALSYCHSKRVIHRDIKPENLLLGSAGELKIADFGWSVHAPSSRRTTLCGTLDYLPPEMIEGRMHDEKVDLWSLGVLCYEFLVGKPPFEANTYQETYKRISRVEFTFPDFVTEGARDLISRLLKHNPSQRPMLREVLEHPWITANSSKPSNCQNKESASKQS

[8] = molecular target: T2, Transcription intermediary factor 1-alpha (Homo sapiens) (UniProt O15164)
T2 sequence (whole entry): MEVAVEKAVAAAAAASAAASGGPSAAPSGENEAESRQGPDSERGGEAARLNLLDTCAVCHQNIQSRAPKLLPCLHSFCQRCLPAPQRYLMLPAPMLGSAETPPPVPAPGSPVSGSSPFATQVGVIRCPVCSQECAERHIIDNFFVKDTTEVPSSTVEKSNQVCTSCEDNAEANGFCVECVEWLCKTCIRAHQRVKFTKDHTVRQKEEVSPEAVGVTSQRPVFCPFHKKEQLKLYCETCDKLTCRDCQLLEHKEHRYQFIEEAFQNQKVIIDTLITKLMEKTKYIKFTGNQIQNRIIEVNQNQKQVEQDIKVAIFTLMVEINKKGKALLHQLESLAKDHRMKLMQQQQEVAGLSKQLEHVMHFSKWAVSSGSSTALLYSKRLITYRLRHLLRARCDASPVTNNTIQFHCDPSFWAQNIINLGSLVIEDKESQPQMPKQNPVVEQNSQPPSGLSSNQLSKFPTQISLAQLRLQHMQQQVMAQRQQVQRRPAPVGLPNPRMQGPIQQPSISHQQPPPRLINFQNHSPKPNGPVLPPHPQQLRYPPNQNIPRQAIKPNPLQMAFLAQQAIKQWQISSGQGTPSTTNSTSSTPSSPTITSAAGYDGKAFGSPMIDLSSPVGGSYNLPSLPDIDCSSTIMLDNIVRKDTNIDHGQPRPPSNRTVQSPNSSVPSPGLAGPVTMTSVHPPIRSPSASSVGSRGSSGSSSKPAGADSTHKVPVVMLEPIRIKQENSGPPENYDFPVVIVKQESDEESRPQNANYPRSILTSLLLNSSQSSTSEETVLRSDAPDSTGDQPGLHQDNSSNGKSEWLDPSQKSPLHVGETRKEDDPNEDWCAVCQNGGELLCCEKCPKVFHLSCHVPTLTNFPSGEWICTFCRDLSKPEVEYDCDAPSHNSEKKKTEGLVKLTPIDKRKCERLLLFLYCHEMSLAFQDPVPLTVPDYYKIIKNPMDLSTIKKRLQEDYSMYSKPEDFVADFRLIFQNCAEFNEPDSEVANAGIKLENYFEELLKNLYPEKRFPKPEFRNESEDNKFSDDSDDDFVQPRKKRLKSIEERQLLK

Sequence of Mitogen-activated protein kinase 1 (Homo sapiens) (P28482 whole entry): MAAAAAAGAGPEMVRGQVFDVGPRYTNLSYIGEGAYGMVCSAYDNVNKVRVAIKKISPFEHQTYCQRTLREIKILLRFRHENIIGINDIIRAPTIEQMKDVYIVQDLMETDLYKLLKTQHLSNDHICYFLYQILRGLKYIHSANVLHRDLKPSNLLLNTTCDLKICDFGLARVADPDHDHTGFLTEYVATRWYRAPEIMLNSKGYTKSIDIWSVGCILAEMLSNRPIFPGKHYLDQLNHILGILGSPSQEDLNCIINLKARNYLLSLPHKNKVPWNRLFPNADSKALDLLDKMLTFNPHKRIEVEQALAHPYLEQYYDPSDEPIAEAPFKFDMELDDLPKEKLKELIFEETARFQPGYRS
Sequence of Tyrosine-protein kinase ABL1 (Homo sapiens) (P00519 whole entry): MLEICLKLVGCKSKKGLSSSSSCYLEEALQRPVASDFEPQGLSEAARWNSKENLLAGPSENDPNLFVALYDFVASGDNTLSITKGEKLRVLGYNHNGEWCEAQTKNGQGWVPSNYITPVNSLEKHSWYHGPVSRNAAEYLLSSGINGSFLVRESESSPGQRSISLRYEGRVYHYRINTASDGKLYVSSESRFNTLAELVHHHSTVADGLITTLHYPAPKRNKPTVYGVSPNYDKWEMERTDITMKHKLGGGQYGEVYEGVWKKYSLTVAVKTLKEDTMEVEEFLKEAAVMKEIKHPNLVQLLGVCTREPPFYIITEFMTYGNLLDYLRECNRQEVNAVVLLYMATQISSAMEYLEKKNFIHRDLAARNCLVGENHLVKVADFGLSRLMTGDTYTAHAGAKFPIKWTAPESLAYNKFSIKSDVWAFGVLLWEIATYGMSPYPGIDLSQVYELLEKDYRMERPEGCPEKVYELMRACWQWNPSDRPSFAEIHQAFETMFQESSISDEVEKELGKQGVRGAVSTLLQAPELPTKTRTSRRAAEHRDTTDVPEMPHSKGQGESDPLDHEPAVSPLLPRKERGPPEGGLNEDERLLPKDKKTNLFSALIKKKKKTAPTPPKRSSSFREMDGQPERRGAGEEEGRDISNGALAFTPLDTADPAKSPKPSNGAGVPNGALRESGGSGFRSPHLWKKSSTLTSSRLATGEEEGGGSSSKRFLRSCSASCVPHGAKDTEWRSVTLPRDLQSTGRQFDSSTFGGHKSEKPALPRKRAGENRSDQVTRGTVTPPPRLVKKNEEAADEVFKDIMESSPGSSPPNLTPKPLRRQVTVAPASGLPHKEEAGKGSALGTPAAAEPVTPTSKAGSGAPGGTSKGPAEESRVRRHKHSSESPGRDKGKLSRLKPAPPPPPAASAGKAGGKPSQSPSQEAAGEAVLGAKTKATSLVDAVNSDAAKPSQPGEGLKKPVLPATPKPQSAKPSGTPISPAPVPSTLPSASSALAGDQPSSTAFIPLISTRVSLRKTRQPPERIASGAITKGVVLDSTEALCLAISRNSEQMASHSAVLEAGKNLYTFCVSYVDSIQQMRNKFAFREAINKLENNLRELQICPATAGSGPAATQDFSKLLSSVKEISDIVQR
Sequence of Glycogen synthase kinase-3 beta (Homo sapiens) (P49841 whole entry, looked up): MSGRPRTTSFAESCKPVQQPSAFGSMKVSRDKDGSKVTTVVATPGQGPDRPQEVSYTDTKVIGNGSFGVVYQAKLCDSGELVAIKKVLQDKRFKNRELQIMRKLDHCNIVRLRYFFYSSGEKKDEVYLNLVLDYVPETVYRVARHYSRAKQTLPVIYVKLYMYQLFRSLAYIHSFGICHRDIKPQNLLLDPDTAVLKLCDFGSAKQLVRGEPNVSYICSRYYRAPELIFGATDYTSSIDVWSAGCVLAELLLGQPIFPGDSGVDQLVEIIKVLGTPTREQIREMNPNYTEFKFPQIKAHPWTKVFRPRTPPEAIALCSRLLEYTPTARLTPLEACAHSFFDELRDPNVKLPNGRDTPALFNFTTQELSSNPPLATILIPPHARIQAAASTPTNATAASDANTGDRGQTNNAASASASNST
Sequence of Casein kinase I isoform delta (Homo sapiens) (P48730 whole entry, looked up, canonical isoform): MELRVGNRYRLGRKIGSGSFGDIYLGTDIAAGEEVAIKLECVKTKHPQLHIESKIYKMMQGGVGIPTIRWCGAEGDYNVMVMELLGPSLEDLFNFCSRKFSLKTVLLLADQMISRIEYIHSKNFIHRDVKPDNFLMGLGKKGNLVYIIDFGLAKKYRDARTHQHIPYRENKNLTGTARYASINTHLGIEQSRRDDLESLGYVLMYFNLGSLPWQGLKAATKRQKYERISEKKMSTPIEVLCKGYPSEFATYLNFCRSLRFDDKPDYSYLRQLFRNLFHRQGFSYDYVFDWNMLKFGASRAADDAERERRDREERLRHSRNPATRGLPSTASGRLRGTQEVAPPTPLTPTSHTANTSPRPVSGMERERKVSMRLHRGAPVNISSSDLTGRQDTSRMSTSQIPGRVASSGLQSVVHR

Compound	ΔTm [1]	ΔTm [2]	ΔTm [3]	ΔTm [4]	ΔTm [5]	ΔTm [6]	ΔTm [7]	ΔTm [8]
CCCn1/c(=N/C(=O)c2cccc(C(N)=O)c2)[nH]c2ccccc21	1.41 °C	-1.51 °C	0.06 °C	0.95 °C	-0.17 °C	-1.41 °C	-0.08 °C	-0.27 °C
CC#CCn1c(N2CCC[C@@H](N)C2)nc2c1c(=O)n(Cc1nc(C)c3ccccc3n1)c(=O)n2C	-0.11 °C	0.18 °C	-0.01 °C	-0.33 °C	-0.82 °C	0.06 °C	-0.13 °C	-0.79 °C
O=C(NCCCOc1ccc2[nH]c(=O)ccc2c1)N(C1CC1)[C@@H]1CCCC[C@H]1O	0.31 °C	-0.85 °C	-0.14 °C	-0.05 °C	-0.66 °C	0.1 °C	-2.39 °C	0.02 °C
Cc1nc(-c2cnc(NC(C)C)n(C)c2=O)ccc1Oc1ccnc(-c2cnn(C)c2)c1	13.3 °C	-1.75 °C	0.63 °C	0.37 °C	-0.22 °C	-0.25 °C	0.8 °C	-1.36 °C
Nc1nc(C(F)(F)F)nc2c1nnn2C[C@H]1CN(Cc2nccs2)CCO1	0.2 °C	-2.15 °C	0.32 °C	-0.15 °C	-0.98 °C	0.32 °C	-1.21 °C	0.71 °C
O=c1[nH]c(CS[C@H]2CC[C@H](O)CC2)nc2cc(OCC3CC3)cc(F)c12	0.58 °C	-1.62 °C	-0.32 °C	-5.43 °C	0 °C	0.1 °C	-0.76 °C	-0.56 °C
CCc1ccccc1NC(=O)CSC(=O)NNC(=O)[C@H](Cc1c[nH]c2ccccc12)NC(=O)OC(C)(C)C	1.95 °C	-0.97 °C	-0.07 °C	0.05 °C	4.75 °C	-10.2 °C	3.62 °C	5.76 °C
COc1cc2c(cc1OC)[C@H]1C[C@@H](O)[C@H](CC(C)C)CN1CC2	0.04 °C	1.89 °C	0.25 °C	-0.17 °C	-0.88 °C	0.59 °C	-0.72 °C	0.12 °C
Cc1cc(Cl)cc(-c2c3sc(CN4C(=O)C5C(C4=O)C5(C)C)cc3nn2C)c1OC1CCNCC1 (stereo not given)	0.34 °C	-5.5 °C	0.13 °C	-0.45 °C	-0.24 °C	-0.05 °C	-2.64 °C	-1.23 °C
COc1cc(C(C)C)c2c(c1)S(=O)(=O)N(COc1cc(=O)n3cccc(OCCN4CCCCC4)c3n1)C2=O	0.26 °C	-2.34 °C	-0.17 °C	0.5 °C	0.26 °C	-0.23 °C	2.88 °C	-1.28 °C
CNc1nccc(CN([C@H]2CC[C@H](N)CC2)S(=O)(=O)c2ccc(S(=O)(=O)N(Cc3ccc(Cl)cc3)C3CCCC3)cc2)n1	-0.6 °C	-2 °C	-0.02 °C	-0.71 °C	-0.62 °C	-3.03 °C	-2.32 °C	0.19 °C
CCN(c1cc(-c2ccc(CN3CCOCC3)cc2)cc(C(=O)NCc2c(C)cc(C)[nH]c2=O)c1C)C1CCOCC1	0.22 °C	-1.59 °C	-0.42 °C	0.03 °C	0 °C	-4.86 °C	-1.94 °C	-2.54 °C
CC(=O)N[C@H](C(=O)N[C@@H](CC(=O)O)C(=O)N[C@H](C(=O)N[C@@H](C)C(=O)N[C@H](C=O)CC(=O)O)C(C)C)C(C)C (Ac-VDVAD-aldehyde)	0.62 °C	-2.7 °C	-0.17 °C	-0.1 °C	0.07 °C	0 °C	-1.39 °C	-0.67 °C
Cc1[nH]nc(C(F)(F)F)c1Cc1sc2c(c1C(=O)N1C[C@](C)(O)CO1)c(=O)n(C)c(=O)n2C(C)C	0.25 °C	1.76 °C	1.15 °C	-0.46 °C	-0.31 °C	0.35 °C	-1.82 °C	1.02 °C
O=S(=O)(CSc1nnc(Br)n1Cc1ccc(Br)c2ccccc12)Nc1cccnc1	0.41 °C	-4.11 °C	-0.15 °C	-0.32 °C	-0.3 °C	0.05 °C	-1.41 °C	-0.15 °C
C#CCNC(=O)[C@H](CO)NC(=O)[C@H](CCCCN(CC)CC)NC(=O)[C@@H](NC(=O)[C@@H](NC(=O)[C@H](Cc1ccc(O)c(Cl)c1)NC(=O)c1cc(Cl)cc(Cl)c1)C1CCCC1)[C@@H](C)CC ({Benzoyl(3,5-Cl2)}-[Tyr(3-Cl)][Gly(cPent)]I[Lys(Et2)]S-{NH(propargyl)})	0.75 °C	-3.03 °C	0.1 °C	0.08 °C	-0.72 °C	0.49 °C	-2.28 °C	0 °C
CCN(CCN(C)C)C(=O)CNCc1cc(C(N)=O)ccn1	0.33 °C	-1.29 °C	0.23 °C	-0.08 °C	0.25 °C	-0.01 °C	-1.34 °C	-0.57 °C
O=C(c1ccc2c(ccn2-c2ccc(F)cc2)c1)N1CC(N2CCN(C(=O)c3nccs3)CC2)C1	0.62 °C	-3.81 °C	-1.22 °C	-0.29 °C	-1.59 °C	0 °C	-3.69 °C	-0.34 °C
CCCCCCCCCCCCC/C=C/[C@@H](O)[C@H](CO)NC(=O)CBr	0.2 °C	-6.16 °C	-4.16 °C	-9.74 °C	-9.26 °C	0.47 °C	-14.4 °C	-2.18 °C
CC(C)c1ccc(C(=O)N=C(N)N)cc1S(C)(=O)=O	0.77 °C	-2.81 °C	0.03 °C	-0.25 °C	-0.76 °C	0.04 °C	-2.37 °C	-0.41 °C
